Where “and” joins values, the source holds several entries; their conditions need not be identical. Equal values may be shown once. Records with an inconclusive call do not appear. A number with no mark means an inactive call. Calls of active or inactive are those of the source. Calls come from the whole dose curve; as a rule, active = well fitted inhibition curve with a large enough effect; inconclusive = small, poorly fitted or top-dose-only effect; inactive = flat fitted curve, though single readings scatter.
assay: P-glycoprotein substrates identified in KB-8-5-11 adenocarcinoma cell line, qHTS therapeutic library screen (AID 1346987); conditions: KB-8-5-11 (P-gp overexpressing) viability, CellTiter-Glo, 72 h; series mostly up to 44.5 µM; activity change, negative = cytotoxicity: at the top concentration; note: nearly all actives have a fitted effect of over 65% in size
Outline: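 P-gp-mediated resistance screen: KB-8-5-11 cells treated 72 h with compounds in dose-response. CellTiter-Glo viability.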
% is set by controls: 0 for no effect and ±100 for the full control effect; potency is the fitted concentration of half-maximal effect.

| SMILES | Potency | activity change, negative = cytotoxicity [%] | outcome |
| --- | --- | --- | --- |
| COc1ccc(-c2ccc3ncc4c(c3c2)n(-c2ccc(N3CCNCC3)c(C(F)(F)F)c2)c(=O)n4C)cn1 | 8.3 nM (active) and 184 nM (active) and 206 nM (active) | – | – |
| CCCCN(CCCC)CC(O)c1cc(Cl)cc2c1-c1ccc(Cl)cc1C2=Cc1ccc(Cl)cc1 (centres undefined) | – | 6.42 | – |
| CC(C)(F)C[C@H](N[C@@H](c1ccc(-c2ccc(S(C)(=O)=O)cc2)cc1)C(F)(F)F)C(=O)NC1(C#N)CC1 | – | -22.5 | – |
| Cc1cc(NC(=O)Nc2ccc(N(C)C)cc2)c2cc(F)cc(F)c2n1 | – | 8.13 | – |
| COc1nccc(-c2c(-c3ccc(F)cc3)ncn2C2CCNCC2)n1 | – | -11.7 | – |
| C=C1c2cccc(O)c2C(O)=C2C(=O)[C@@]3(O)C(O)=C(C(N)=O)C(=O)[C@@H](N(C)C)[C@@H]3[C@@H](O)[C@H]12 | – | -0.713 | – |
| COc1ccc(-c2oc3c(CC=C(C)C)c(O)cc(O)c3c(=O)c2O)cc1 | – | -13.7 | – |
| Cc1cc(C(C)Nc2ccccc2)c2nc(N3CCOCC3)cc(=O)n2c1 (centres undefined) | inactive | – | – |
| O=C(O)C1=CC(O)C(O)[C@H](O)C1 (some centres undefined) | – | 6.97 | – |
| CC(C)(CO)[C@@H](O)C(=O)NCCC(=O)O | inactive | – | – |
| CC(C)(OCc1nn(Cc2ccccc2)c2ccccc12)C(=O)O | inactive | – | – |
| NS(=O)(=O)c1cc(Cl)c(Cl)c(S(N)(=O)=O)c1 | inactive | – | – |
| COc1cc2ncnc(Nc3cc(Br)c(O)c(Br)c3)c2cc1OC | inactive | – | – |
| CCOC(=O)N1CCN([N+]([O-])=NOc2cc(ON=[N+]([O-])N3CCN(C(=O)OCC)CC3)c([N+](=O)[O-])cc2[N+](=O)[O-])CC1 | – | – | inactive |

Source: PubChem BioAssay (NCATS)
